Measurements reported in PubChem BioAssay (NCI).
About 79,000 compounds went through this panel and 15% of them were active in at least one assay; those are over-represented in the sample as a whole. Activity calls are given as the source filed them. No stated cut-off is given here; in the data, active means growth inhibition above about 70%; inactive means the rest.

Experiments:
[1] = NCI Yeast Anticancer Drug Screen. Data for the rad50 strain (AID 155);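 further: 0% = growth of vehicle-only cultures of the same strain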; conditions: S. cerevisiae rad50 strain growth inhibition; at 50.0 µM; active compounds read high
Method in brief: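 Inhibition values express reduced yeast growth in compound-treated cultures relative to vehicle-treated controls.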

[2] = NCI Yeast Anticancer Drug Screen. Data for the mec2-1 strain (AID 157); conditions: S. cerevisiae mec2-1 strain, at 50.0 µM, active compounds read high
Method in brief: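 Strain: mec2-1 (DNA repair/cell cycle alteration). Compound exposure, then growth measured; inhibition expressed relative to vehicle.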

[3] = NCI Yeast Anticancer Drug Screen. Data for the sgs1 mgt1 strain (AID 161);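 further: 0% = growth of cultures given vehicle only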; conditions: S. cerevisiae sgs1 mgt1 strain, at 50.0 µM, active compounds read high
Method in brief: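 Test agents were incubated with a DNA-repair-mutant yeast strain. Growth was then read and compared against vehicle-treated controls.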

[4] = NCI Yeast Anticancer Drug Screen. Data for the cln2 rad14 strain (AID 165);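 further: 0% = growth equal to vehicle treated cultures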; conditions: S. cerevisiae cln2 rad14 strain, at 50.0 µM, active compounds read high
Method in brief: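 Compounds are applied to the cln2 rad14 yeast strain, and growth is then compared with that of vehicle-treated cultures to give inhibition.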

[5] = NCI Yeast Anticancer Drug Screen. Data for the bub3 strain (AID 167); conditions: S. cerevisiae bub3 mutant strain, at 50.0 µM, active compounds read high
Method in brief: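 Steps: expose the mutant yeast strain to compound; grow alongside vehicle-treated cultures; measure growth; express inhibition against the vehicle cultures.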

[6] = NCI Yeast Anticancer Drug Screen. Data for the mlh1 rad18 strain (AID 175); conditions: S. cerevisiae mlh1 rad18 strain growth inhibition; at 50.0 µM; active compounds read high
Method in brief: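 Read-out is yeast growth inhibition, calculated against vehicle-only controls. The compound was applied to a strain engineered with DNA damage repair alterations.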

Measured: growth inhibition

c1cc(Sc2nc(Sc3ccncc3)nc(Sc3ccncc3)n2)ccn1
inactive: [1] 5.15% | [2] 8.6% | [3] 14.8% | [4] 39.2% | [5] -9.7% | [6] -7.25%

CC(C)CCCC(C)C1CCC2C3C(=O)C=C4CC(OC(=O)CCC(C)C)CCC4(C)C3CCC12C (stereo not drawn)
inactive: [1] -0.05% | [2] 11.9% | [3] 25.3% | [4] 19.8% | [5] -0.55% | [6] 0.25%

Nc1c(Br)cc(Br)c(C(=O)O)c1Br
inactive: [1] 6.35% | [2] -16.1% | [3] 10.8% | [4] 2.8% | [5] -15.2% | [6] -1.75%

CCc1cccc(CC)c1NC(=O)c1ccccc1Cl
inactive: [1] 7.9% | [2] 24.6% | [3] 31.3% | [4] 0.8% | [5] 26.1% | [6] 26.8%

Cc1cn(C2CC3OP(=O)(OCc4ccccc4)OCC3O2)c(=O)[nH]c1=O (stereo not drawn)
inactive: [1] 5.35% | [2] 7.1% | [3] 16.1% | [4] 7.25% | [5] 8% | [6] 4.15%

O=C1NC2(CCN(Cc3ccccc3)CC2)Nc2ccccc21
inactive: [1] -10.4% | [2] 1.6% | [3] -10.4% | [4] -24.1% | [5] 2.8% | [6] -6.75%

Nc1nnc2cc(Br)ccc2n1
inactive: [1] -6% | [2] -2.55% | [3] 17.7% | [4] 14.2% | [5] 19.5% | [6] 4.45%

Cc1cc(C)c(C2[C@H]3C(=O)N(c4ccc(Cc5ccc(N6C(=O)[C@@H]7ON(c8ccccc8)C(c8c(C)cc(C)cc8C)[C@@H]7C6=O)cc5)cc4)C(=O)[C@H]3ON2c2ccccc2)c(C)c1 (stereo partly drawn)
inactive: [1] 27.6% | [2] 31.8% | [3] 19.8% | [4] 25.2% | [5] 29.4% | [6] 24.2%

CC(C)CCCC(C)C1CCC2C3CC=C4CC(OCCC(C)C)CCC4(C)C3CCC12C (stereo not drawn)
active: [4] 84.3% | [5] 98.1% | [6] 90.4%
inactive: [1] 55.5% | [2] 66.7% | [3] 29.4%

CCCCCCC1CCC(OC(C)=O)CC1 (stereo not drawn)
inactive: [1] 5.65% | [2] -4% | [3] -1.1% | [4] -0.9% | [5] 1.7% | [6] 0.55%

COC1(OC)C(c2ccco2)C(C#N)(C#N)C1(OC)OC (stereo not drawn)
inactive: [1] -5.65% | [2] -1.95% | [3] -8.05% | [4] -38% | [5] -4.85% | [6] -0.9%

O=C1C2=Cc3ccccc3OC2(O)Oc2ccccc21 (stereo not drawn)
inactive: [1] 8.1% | [2] 6.4% | [3] -3.35% | [4] 3.35% | [5] 1.8% | [6] -73.2%

C1=Nc2ccccc2/C1=C/c1ccc2c(c1)OCO2
inactive: [1] 24.3% | [2] 11.7% | [3] -6.9% | [4] -55.6% | [5] 8.85% | [6] 8.5%

O=C1N=C(C=c2ccc(=Cc3[nH]c(=O)n(CN4CCCCC4)c3O)cc2)C(=O)N1CN1CCCCC1
inactive: [1] 1.2% | [2] -6.2% | [3] 3.65% | [4] 26.4% | [5] -10.3% | [6] -7.1%

C=CCCCCCCCCC(=O)NCCN1CCOCC1
active: [1] 84.5% | [2] 93.8% | [3] 99.2% | [4] 93.8% | [5] 91.8% | [6] 98.2%

O=c1[nH]nc(-c2ccccc2)n1/N=C/c1ccncc1
inactive: [1] 21.7% | [2] 16.4% | [3] 15.4% | [4] 10.2% | [5] 17.6% | [6] 22.7%

CC(=O)O[C@H]1CSC[C@@H](OC(C)=O)C1[N+](=O)[O-] (stereo partly drawn)
inactive: [1] 37.5% | [2] 25.4% | [3] 17.7% | [4] 43.2% | [5] 18.8% | [6] 47.1%

CN1C(=O)c2ccccc2Cc2c(Cl)ncnc21
inactive: [1] -0.5% | [2] 26.4% | [3] 11.2% | [4] -1.45% | [5] 28.6% | [6] 2.1%

Nc1nc2nc3c(nc2c(=O)[nH]1)CN(c1ccc(C(=O)O)cc1)C3=O
inactive: [1] 19.4% | [2] 5.6% | [3] -5.05% | [4] -7.45% | [5] 14.7% | [6] 11.4%

Cn1cnnc1Sc1c([N+](=O)[O-])ncn1C
inactive: [1] -3.3% | [2] -5.25% | [3] -5% | [4] 22.5% | [5] 15.6% | [6] -11.6%

O=C(CC(O)(C(F)(F)F)C(F)(F)F)c1ccc(Cl)c([N+](=O)[O-])c1
active: [1] 97.2% | [2] 99.2% | [3] 99.1% | [4] 96.6% | [5] 97.7% | [6] 98.8%

Cc1nc2nnc(N)n2nc1C
inactive: [1] 10.1% | [2] -6.15% | [3] 3.75% | [4] -22% | [5] 8.45% | [6] 4.05%

CCC1C(=O)Nc2ccccc21 (stereo not drawn)
inactive: [1] 16.4% | [2] 16.9% | [3] 1.3% | [4] 7.85% | [5] 13.8% | [6] 8.5%

Cc1ccc(-c2nnc(-c3cccc4ccccc34)o2)cc1
inactive: [1] 1.85% | [2] -31.9% | [3] 0.75% | [4] 4.1% | [5] -44.1% | [6] -8.05%

CC1=CC(C)(C)NC(=S)N1c1cccc2c(S(=O)(=O)O)cccc12
inactive: [1] 5.05% | [2] -20.8% | [3] -11.2% | [4] -32.3% | [5] 4.55% | [6] 6.3%

C(/C=N/NC1=NCCCCN1)=N\NC1=NCCCCN1
inactive: [1] -6.7% | [2] -13% | [3] -9.05% | [4] 4.5% | [5] -13.6% | [6] -11.2%

CC(Sc1ccc([N+](=O)[O-])cn1)C(=O)O (stereo not drawn)
inactive: [1] 2.55% | [2] 12.9% | [3] 13.5% | [4] -37% | [5] -25.9% | [6] 30.9%

CC(=O)[C@H]1CC[C@H]2[C@@H]3CCC4=CC(=O)CC[C@]4(C)[C@H]3C[C@H](OS(=O)(=O)c3ccc(C)cc3)[C@]12C
inactive: [1] 20.3% | [2] 18.1% | [3] 31.2% | [4] 38.7% | [5] 12.1% | [6] 15.4%

CN1C(=O)OC2C3NC(=O)OC3C(O)C(O)C21 (stereo not drawn)
inactive: [1] -7.85% | [2] -12.3% | [3] -6.3% | [4] -1.15% | [5] -6.15% | [6] -8.95%

O=C(CCl)Nc1ccc(O)c2ccccc12
inactive: [1] 14.8% | [2] 4.65% | [3] 7.45% | [4] 9.95% | [5] 5.85% | [6] 36.8%

O=P(O)(O)c1ccc(Oc2ccccc2)cc1
inactive: [1] -8.6% | [2] 1.35% | [3] -4.1% | [4] -22.2% | [5] 5.45% | [6] -2.85%

Cc1cc2[nH]c3ccccc3n2c(=O)c1N=Nc1ccccc1
inactive: [1] 3.1% | [2] 4.65% | [3] 9.75% | [4] -14.3% | [5] 7.05% | [6] 15.8%

NC1(C(=O)O)CC(O)(c2ccccc2)C(O)(c2ccccc2)C1 (stereo not drawn)
inactive: [1] -22.5% | [2] -6.1% | [3] -10% | [4] 6.2% | [5] 3.75% | [6] -9.5%

Cc1csc2nc(-c3ccccc3)[nH]c(=S)c12
inactive: [1] 5.5% | [2] 6.4% | [3] 10.9% | [4] -22.8% | [5] -4.8% | [6] 6.75%

CC[n+]1c(C)sc2cc(Cl)c(-c3ccccc3)cc21
inactive: [1] 23.4% | [2] 17.2% | [3] 30.4% | [4] -6.25% | [5] -3.25% | [6] 34.1%

OCc1ccc(Cl)cc1Cl
inactive: [1] 6.55% | [2] -0.25% | [3] -11.4% | [4] 10.3% | [5] -51.1% | [6] -27.9%

CC1=N/C(=C\c2ccc([N+](=O)[O-])cc2)C(=O)O1
inactive: [1] 19.9% | [2] 9.05% | [3] 2.45% | [4] 4.6% | [5] 13.2% | [6] 42.8%

COC(=O)CNC(=O)C1CSC(C)(C)N1 (stereo not drawn)
inactive: [1] -5.9% | [2] -6.65% | [3] -15.7% | [4] -12.2% | [5] -1.05% | [6] -9.15%
